Results from publication PMC7862700, “An all-to-all approach to the identification of sequence-specific readers for epigenetic DNA modifications on cytosine”.

Key:
Assay in all cases: DAPPL (digital affinity profiling via proximity ligation, sequencing); 10 mM Tris-HCl pH 7.5, 50 mM NaCl, 1 mM DTT, 4% glycerol, room temperature, 30 min; GST-TFs on glutathione beads, 16-mer random dsDNA library, 0.1% formaldehyde crosslink after washing; high values mean tight binding
FLI1 = molecular target: T1, FLI1 (Homo sapiens, UniProt Q01543 1-452); details: protein: recombinant; tags: N-terminal GST; dsDNA, one strand shown
T1 sequence: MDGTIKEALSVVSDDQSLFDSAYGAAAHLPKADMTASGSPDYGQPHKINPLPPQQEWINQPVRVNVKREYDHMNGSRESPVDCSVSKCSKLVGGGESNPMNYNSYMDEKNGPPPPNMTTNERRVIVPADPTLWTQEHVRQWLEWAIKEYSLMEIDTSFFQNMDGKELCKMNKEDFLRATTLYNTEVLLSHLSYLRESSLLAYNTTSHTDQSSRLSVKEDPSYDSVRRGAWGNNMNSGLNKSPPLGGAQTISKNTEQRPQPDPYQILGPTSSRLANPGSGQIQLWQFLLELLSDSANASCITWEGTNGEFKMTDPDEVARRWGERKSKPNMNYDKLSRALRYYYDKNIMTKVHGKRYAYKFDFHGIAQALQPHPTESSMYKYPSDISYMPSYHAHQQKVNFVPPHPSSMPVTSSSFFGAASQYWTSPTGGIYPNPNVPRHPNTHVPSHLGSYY
Outline: (§1)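 GST fusions of human transcription factors were expressed in yeast and captured with glutathione beads. Once given DNA barcodes and pooled alongside a tag-only sample, they were incubated for 30 min at room temperature with 200 nmole of a random double-stranded 16-mer DNA library in Tris/NaCl/DTT/glycerol buffer, then washed, crosslinked (0.1% formaldehyde), proximity-ligated, PCR-amplified and sequenced on an Illumina NextSeq500. The binding signal of each hexamer is its read frequency for a factor divided by its frequency for the tag-only sample.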

SPI1 = SPI1 (Homo sapiens, UniProt P17947 1-270); details: protein: recombinant; tags: N-terminal GST; dsDNA, one strand shown
Outline: as §1

ELF5 = molecular target: T2, ELF5 (Homo sapiens, UniProt Q9UKW6-2 1-255); details: protein: recombinant; tags: N-terminal GST; dsDNA, one strand shown
T2 sequence: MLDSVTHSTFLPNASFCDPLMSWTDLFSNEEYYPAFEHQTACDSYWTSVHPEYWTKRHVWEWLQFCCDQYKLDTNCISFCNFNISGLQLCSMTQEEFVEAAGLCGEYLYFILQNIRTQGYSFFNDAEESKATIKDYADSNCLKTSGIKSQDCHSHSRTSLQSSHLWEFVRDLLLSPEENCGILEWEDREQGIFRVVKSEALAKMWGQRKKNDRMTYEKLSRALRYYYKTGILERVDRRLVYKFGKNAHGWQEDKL
Outline: as §1

CRX = CRX (Homo sapiens, UniProt O43186 1-299); details: protein: recombinant; tags: N-terminal GST; dsDNA, one strand shown
Outline: as §1

ELK3 = molecular target: T3, ELK3 (Homo sapiens, UniProt P41970 1-407); details: protein: recombinant; tags: N-terminal GST; dsDNA, one strand shown
T3 sequence: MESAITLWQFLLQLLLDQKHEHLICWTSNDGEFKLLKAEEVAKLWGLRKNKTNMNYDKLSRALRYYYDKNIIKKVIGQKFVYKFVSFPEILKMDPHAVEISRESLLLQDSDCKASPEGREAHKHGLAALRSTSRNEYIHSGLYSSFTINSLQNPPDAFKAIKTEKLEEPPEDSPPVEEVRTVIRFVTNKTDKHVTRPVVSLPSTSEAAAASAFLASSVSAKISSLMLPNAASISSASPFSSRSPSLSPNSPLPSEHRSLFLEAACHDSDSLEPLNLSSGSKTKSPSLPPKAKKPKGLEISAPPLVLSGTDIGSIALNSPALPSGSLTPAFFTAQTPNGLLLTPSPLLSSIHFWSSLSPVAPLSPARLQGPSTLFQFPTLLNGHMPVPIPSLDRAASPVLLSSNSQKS
Outline: as §1

HSF1 = HSF1 (Homo sapiens, UniProt Q00613 1-529); details: protein: recombinant; tags: N-terminal GST; chain copies: 3; dsDNA, one strand shown
Outline: as §1

SPIC = molecular target: T4, SPIC (Homo sapiens, UniProt Q8N5J4 1-248); details: protein: recombinant; tags: N-terminal GST; dsDNA, one strand shown
T4 sequence: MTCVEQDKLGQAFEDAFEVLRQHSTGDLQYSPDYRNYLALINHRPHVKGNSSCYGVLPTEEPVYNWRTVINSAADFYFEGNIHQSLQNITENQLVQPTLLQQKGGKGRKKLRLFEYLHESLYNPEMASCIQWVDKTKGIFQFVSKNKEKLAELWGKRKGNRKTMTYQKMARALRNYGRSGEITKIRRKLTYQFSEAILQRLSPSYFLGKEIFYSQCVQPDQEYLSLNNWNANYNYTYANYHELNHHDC
Outline: as §1

Sequence of CRX (O43186 whole entry): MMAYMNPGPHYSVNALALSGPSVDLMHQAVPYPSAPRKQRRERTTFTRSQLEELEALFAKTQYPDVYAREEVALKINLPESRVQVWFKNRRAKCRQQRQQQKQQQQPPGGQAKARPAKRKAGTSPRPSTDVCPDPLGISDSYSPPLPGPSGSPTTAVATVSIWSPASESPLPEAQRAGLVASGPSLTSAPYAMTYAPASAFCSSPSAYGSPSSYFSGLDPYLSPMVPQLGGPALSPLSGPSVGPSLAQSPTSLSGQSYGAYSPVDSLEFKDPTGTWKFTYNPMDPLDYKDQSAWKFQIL
Sequence of HSF1 (Q00613 whole entry): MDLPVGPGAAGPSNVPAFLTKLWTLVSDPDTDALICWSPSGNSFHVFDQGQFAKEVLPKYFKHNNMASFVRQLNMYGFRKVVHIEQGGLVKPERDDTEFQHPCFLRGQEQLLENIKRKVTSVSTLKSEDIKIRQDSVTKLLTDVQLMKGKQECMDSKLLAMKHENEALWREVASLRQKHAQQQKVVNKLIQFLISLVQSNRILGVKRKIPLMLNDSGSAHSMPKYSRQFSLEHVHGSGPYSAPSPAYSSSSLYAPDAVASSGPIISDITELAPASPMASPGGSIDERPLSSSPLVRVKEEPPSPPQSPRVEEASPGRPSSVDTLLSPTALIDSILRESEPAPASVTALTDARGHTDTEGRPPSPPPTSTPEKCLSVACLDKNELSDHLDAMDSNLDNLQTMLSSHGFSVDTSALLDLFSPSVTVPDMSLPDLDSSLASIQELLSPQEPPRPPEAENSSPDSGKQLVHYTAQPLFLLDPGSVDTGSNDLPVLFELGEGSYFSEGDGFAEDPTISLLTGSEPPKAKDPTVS

Sequence	binding signal (FLI1)	binding signal (SPI1)	binding signal (ELF5)	binding signal (CRX)	binding signal (ELK3)	binding signal (HSF1)	binding signal (SPIC)
CCCGTC	1.12 fold enrichment (6-mer frequency, TF over GST control)	1.11 fold enrichment (6-mer frequency, TF over GST control)	1.12 fold enrichment (6-mer frequency, TF over GST control)				
CAGCCT	1.14 fold enrichment (6-mer frequency, TF over GST control)	1.03 fold enrichment (6-mer frequency, TF over GST control)		1.06 fold enrichment (6-mer frequency, TF over GST control)			
GGTGGT	1.05 fold enrichment (6-mer frequency, TF over GST control)				1.03 fold enrichment (6-mer frequency, TF over GST control)		
CACCGG	1.11 fold enrichment (6-mer frequency, TF over GST control)	1.08 fold enrichment (6-mer frequency, TF over GST control)	1.03 fold enrichment (6-mer frequency, TF over GST control)		1.16 fold enrichment (6-mer frequency, TF over GST control)		
GCACAC	1.02 fold enrichment (6-mer frequency, TF over GST control)						
CGTCCA	1.13 fold enrichment (6-mer frequency, TF over GST control)	1.03 fold enrichment (6-mer frequency, TF over GST control)			1.13 fold enrichment (6-mer frequency, TF over GST control)		
CGGTTA	1.05 fold enrichment (6-mer frequency, TF over GST control)	1 fold enrichment (6-mer frequency, TF over GST control)	1.07 fold enrichment (6-mer frequency, TF over GST control)		1 fold enrichment (6-mer frequency, TF over GST control)		
GGTAAA		1.04 fold enrichment (6-mer frequency, TF over GST control)	1.1 fold enrichment (6-mer frequency, TF over GST control)	1.07 fold enrichment (6-mer frequency, TF over GST control)	1.04 fold enrichment (6-mer frequency, TF over GST control)	1.04 fold enrichment (6-mer frequency, TF over GST control)	
GGCTAA				1.61 fold enrichment (6-mer frequency, TF over GST control)	1.02 fold enrichment (6-mer frequency, TF over GST control)	1.15 fold enrichment (6-mer frequency, TF over GST control)	1.03 fold enrichment (6-mer frequency, TF over GST control)
GCGTCT		1.04 fold enrichment (6-mer frequency, TF over GST control)	1.08 fold enrichment (6-mer frequency, TF over GST control)		1.13 fold enrichment (6-mer frequency, TF over GST control)	1.01 fold enrichment (6-mer frequency, TF over GST control)	1.11 fold enrichment (6-mer frequency, TF over GST control)
AGGATG	1.07 fold enrichment (6-mer frequency, TF over GST control)		1.23 fold enrichment (6-mer frequency, TF over GST control)				
GACTTA				1.93 fold enrichment (6-mer frequency, TF over GST control)		1.34 fold enrichment (6-mer frequency, TF over GST control)	1.08 fold enrichment (6-mer frequency, TF over GST control)
TCACGG	1.06 fold enrichment (6-mer frequency, TF over GST control)	1.01 fold enrichment (6-mer frequency, TF over GST control)	1.13 fold enrichment (6-mer frequency, TF over GST control)		1 fold enrichment (6-mer frequency, TF over GST control)		
ATCAAA		1.06 fold enrichment (6-mer frequency, TF over GST control)	1.02 fold enrichment (6-mer frequency, TF over GST control)	1.31 fold enrichment (6-mer frequency, TF over GST control)	1.08 fold enrichment (6-mer frequency, TF over GST control)	1.1 fold enrichment (6-mer frequency, TF over GST control)	
ATAATG		1.07 fold enrichment (6-mer frequency, TF over GST control)	1.07 fold enrichment (6-mer frequency, TF over GST control)	1.52 fold enrichment (6-mer frequency, TF over GST control)	1.22 fold enrichment (6-mer frequency, TF over GST control)	1.25 fold enrichment (6-mer frequency, TF over GST control)	1.21 fold enrichment (6-mer frequency, TF over GST control)
CGAACG						1.2 fold enrichment (6-mer frequency, TF over GST control)	1.11 fold enrichment (6-mer frequency, TF over GST control)
TGGGAA		1.21 fold enrichment (6-mer frequency, TF over GST control)	1.15 fold enrichment (6-mer frequency, TF over GST control)		1 fold enrichment (6-mer frequency, TF over GST control)	1.05 fold enrichment (6-mer frequency, TF over GST control)	1.03 fold enrichment (6-mer frequency, TF over GST control)
CGACTG		1.04 fold enrichment (6-mer frequency, TF over GST control)	1.04 fold enrichment (6-mer frequency, TF over GST control)		1.02 fold enrichment (6-mer frequency, TF over GST control)	1.02 fold enrichment (6-mer frequency, TF over GST control)	1 fold enrichment (6-mer frequency, TF over GST control)
CGAATC				1.12 fold enrichment (6-mer frequency, TF over GST control)		1.38 fold enrichment (6-mer frequency, TF over GST control)	1 fold enrichment (6-mer frequency, TF over GST control)
TAGGAT			1.06 fold enrichment (6-mer frequency, TF over GST control)	1.81 fold enrichment (6-mer frequency, TF over GST control)	1.03 fold enrichment (6-mer frequency, TF over GST control)	1.35 fold enrichment (6-mer frequency, TF over GST control)	1.06 fold enrichment (6-mer frequency, TF over GST control)
AGAGCT		1.01 fold enrichment (6-mer frequency, TF over GST control)		1.14 fold enrichment (6-mer frequency, TF over GST control)		1.05 fold enrichment (6-mer frequency, TF over GST control)	1.04 fold enrichment (6-mer frequency, TF over GST control)
ACAAGA						1 fold enrichment (6-mer frequency, TF over GST control)	1.06 fold enrichment (6-mer frequency, TF over GST control)
ACTGGA		1.1 fold enrichment (6-mer frequency, TF over GST control)		1.19 fold enrichment (6-mer frequency, TF over GST control)	1.01 fold enrichment (6-mer frequency, TF over GST control)	1.56 fold enrichment (6-mer frequency, TF over GST control)	1.16 fold enrichment (6-mer frequency, TF over GST control)
CGTAAA		1.09 fold enrichment (6-mer frequency, TF over GST control)	1.14 fold enrichment (6-mer frequency, TF over GST control)	1.15 fold enrichment (6-mer frequency, TF over GST control)	1.17 fold enrichment (6-mer frequency, TF over GST control)	1.17 fold enrichment (6-mer frequency, TF over GST control)	1.09 fold enrichment (6-mer frequency, TF over GST control)
TGTAAG		1.12 fold enrichment (6-mer frequency, TF over GST control)	1.11 fold enrichment (6-mer frequency, TF over GST control)	1.32 fold enrichment (6-mer frequency, TF over GST control)	1.11 fold enrichment (6-mer frequency, TF over GST control)	1.09 fold enrichment (6-mer frequency, TF over GST control)	1.22 fold enrichment (6-mer frequency, TF over GST control)
TAGGGC		1.01 fold enrichment (6-mer frequency, TF over GST control)	1.03 fold enrichment (6-mer frequency, TF over GST control)	1.22 fold enrichment (6-mer frequency, TF over GST control)		1.05 fold enrichment (6-mer frequency, TF over GST control)	1.11 fold enrichment (6-mer frequency, TF over GST control)
TGGCGA		1.03 fold enrichment (6-mer frequency, TF over GST control)				1.03 fold enrichment (6-mer frequency, TF over GST control)	1.08 fold enrichment (6-mer frequency, TF over GST control)
